Source: PubChem BioAssay (several laboratories)
PAX8 reporter – lowers PAX8-driven luciferase in RMG-I cells. RMG-I TPO-luciferase reporter, SteadyGlo, 24 h. inhibition, % at 12.6 µM. 360,000 compounds, 1.2% hits. AID 652154;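 active = mean replicate inhibition at least 60% with every replicate also reaching 60%; inconclusive = only one of the two criteria is met; inactive = mean below 60% and not all replicates reaching 60%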;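 note: luciferase light reporting Pax8 driven TPO promoter activity; plate controls were median of neutral control wells for no effect and mitoxantrone controls for full effect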
Mdm2-MdmX inh – inhibitors of human Mdm2/MdmX interaction; O15151+Q00987; SaOS-2 split-luciferase Mdm2/MdmX complementation, luminescence; inhibition, % at 8 µM; 330,000 compounds, 3% hits;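 active = inhibition of at least 50% at 8 µM in the primary screen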
Gli-Sufu block – Gli-Sufu pathway antagonism; Sufu-KO-LIGHT fibroblasts, Gli luciferase reporter luminescence; inhibition, % at 5 µM; 340,000 compounds, 0.74% hits; AID 588413;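 active = inhibition above about 55%, limit read from the data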;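 note: 0% = DMSO-treated cells and 100% = wells with medium but no cells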
Beta cell apopt – beta cell apoptosis inhibition; protection from apoptosis, % (test concentration not listed); 300,000 compounds, 0.8% hits; INS-1E cytokine-induced death, ATP luminescence, 48 h; percent of positive-control rescue, neutral wells zero;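 active = Every replicate reaches about 75%, or at least half do and their mean reaches it too, limit read from the data; inconclusive = At least half of replicates reach the limit but their mean does not; inactive = Under half of replicates reach the limit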;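 note: 0% = cytokine-treated negative control wells and 100% = positive control rescue; higher means more ATP so stronger rescue from cytokine killing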
CSC inhib – cancer stem cell inhibition; 300,000 compounds, 1.1% hits; AID 2717; inhibition, % at 7.5 µM; cancer stem cell-like cells viability, luminescence; in the data active = inhibition above about 75%; inconclusive = no clear call, values can overlap the other calls; tested in HMLE shEcad cells
Shn3 3UTR inh – reduces Shn3 3'UTR luciferase signal in osteoblasts; inhibition, % at 12.5 µM; Clone20 osteoblast Shn3 3'UTR firefly luciferase, 24 h; 360,000 compounds, 0.52% hits;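 active = mean inhibition of at least 75% with every replicate also reaching 75%; inconclusive = mean inhibition at least 75% but some replicate below; inactive = mean inhibition below 75%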;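 note: 0% = median of neutral control wells and 100% = pilot-screen positive control compound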
Mdm2-MdmX conf – confirmation of human Mdm2/MdmX interaction inhibitors; 10,000 compounds, 55% hits; inhibition, % at 8 µM; shares compounds with Mdm2-MdmX inh; Mdm2-MdmX binding, luminescent assay; AID 489028; in the data active = inhibition above about 40%
FLuc counter – counter-screen for Mdm2/MdmX inhibitors: full-length luciferase | shares compounds with Mdm2-MdmX inh | SaOS-2 full-length luciferase counterscreen, luminescence | inhibition, % at 8 µM | 6,200 compounds, 77% hits | AID 504607;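 active = mean inhibition at 8 µM reaching about 37%, which flags the compound as non-specific, limit read from the data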;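 note: p53-null SaOS-2 cells with luciferase driven by a doxycycline-inducible promoter; compound on cells about two nights before reading with doxycycline added after day one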
An asterisk follows results filed as active; ? = inconclusive; nt = no result given. A selection: hits, their analogues and other compounds. The true share with any hit is near 4%.

SMILES | PAX8 reporter | Mdm2-MdmX inh | Gli-Sufu block | Beta cell apopt | CSC inhib | Shn3 3UTR inh | Mdm2-MdmX conf | FLuc counter
O=C(Nc1ccc(Oc2ccccc2)nc1)C1CCCCN1Cc1ccco1 (stereo unspecified) | -31 | 65* | 42 | 8 | 39 | 17 | 76* | 68*
CCOc1ccc(/C=C/C(O)=C2/C(=O)N(C)C3(C)CC2c2ccccc2O3)cc1OC (stereo unspecified) | 12 | 67* | 9 | 0 | 78* | -31 | 69* | 41*
CCCNC(=O)N1C[C@@H](C)[C@H](OC)CN(C)C(=O)c2ccc(NC(=O)C3CCC3)cc2OC[C@@H]1C | -5 | nt | nt | nt | nt | nt | nt | nt
Cc1cc(C(=O)c2ccccc2)c(NC(=O)CN2CCOCC2)s1 | 14 | 3 | -6 | -7 | 4 | 21 | nt | nt
COc1cc(CNCCN2CCOCC2)ccc1OCc1ccc(Cl)cc1Cl | nt | 53* | -2 | 16 | nt | 3 | 20 | nt
CCOc1cccc2sc(N(CCN(C)C)C(=O)c3cc4ccccc4cc3OC)nc12 | 37 | 69* | 11 | 7 | 33 | 16 | 28 | nt
O=C(C[C@H]1CC[C@H](NS(=O)(=O)c2ccccc2)[C@@H](CO)O1)N1CCN(c2ccccc2)CC1 | -8 | nt | nt | nt | nt | nt | nt | nt
COc1ccc(Cn2c(C3CCCCC3)nc3c(c(=O)c4ccccc4n3C)c2=O)cc1 | nt | 33 | 4 | 19 | 36 | nt | nt | nt
Cc1ccc(-c2nnc(-c3ccc(NC(=O)Cc4cccs4)cc3)o2)cc1 | nt | 78* | -24 | 43 | 44 | -1 | 21 | nt
C[C@@H]1CN([C@@H](C)CO)C(=O)c2cc(C3=CCCCC3)cnc2O[C@H]1CN(C)C(=O)Nc1ccc(F)cc1 | 0 | nt | nt | nt | nt | nt | nt | nt
Cc1cc(C)cc(OCC(=O)Nc2cccc(-c3nnc(-c4ccco4)o3)c2)c1 | nt | 83* | -55 | -2 | 16 | 0 | 40* | 99*
Cc1cc(C)n(-c2nc(NCCCN(C)C)c3c4c(sc3n2)CCCC4)n1 | 7 | 54* | 3 | 36 | 2 | -5 | 30 | nt
CCCC(=O)NC(c1ccc(OC)c(OC)c1)c1cc(Cl)c2cccnc2c1O (stereo unspecified) | 20 | 73* | 34 | 91* | -10 | 88* | 60* | 28
NS(=O)(=O)c1ccc(N2N=C(c3ccc(Br)cc3)CC2c2ccc(F)cc2)cc1 (stereo unspecified) | nt | 72* | -20 | -1 | 125* | 12 | 39 | 75*
COC(=O)[C@@H](CC(C)C)N(Cc1ccccc1)S(=O)(=O)N(Cc1ccccc1)[C@@H](CC(C)C)C(=O)OC | 4 | 10 | 18 | 42 | 27 | 10 | nt | nt
C[C@@H]1CN([C@H](C)CO)S(=O)(=O)c2ccc(-c3ccc(F)cc3)cc2O[C@@H]1CN(C)CC1CC1 | -9 | nt | nt | nt | nt | nt | nt | nt
C=CCNC(=S)Nc1sc2c(c1C(N)=O)CCCC2 | -59 | -23 | -5 | 1 | 21 | -35 | nt | nt
CCC(=O)Nc1ccc2c(c1)C(=O)N(C)[C@H]1CC[C@H](CC(=O)Nc3ccc(C(C)C)cc3)O[C@@H]1CO2 | -2 | nt | nt | nt | nt | nt | nt | nt
OC(CNCc1ccco1)Cn1c2ccc(Br)cc2c2cc(Br)ccc21 (stereo unspecified) | nt | 75* | -1 | 3 | 106* | 18 | 31 | 70*
COc1ccc(NC(=O)CSc2ncnc3c2sc2ccccc23)c(OC)c1 | 2 | 88* | 4 | 8 | 41 | 5 | 16 | nt
COCC(=O)N1CC2(C1)[C@H](c1ccccc1)[C@H](CO)N2Cc1ccccc1OC | 10 | nt | nt | nt | nt | nt | nt | nt
O=[N+]([O-])c1ccc(-c2ccc(/C=N/Nc3nc(N4CCCC4)nc(N4CCCC4)n3)o2)cc1 | -2 | 93* | 26 | 5 | -14 | 33 | 67* | 49*
Cc1ccc(C(=O)Nc2nc(-c3ccccn3)cs2)o1 | -9 | 74* | -11 | 62 | 31 | 34 | 56* | 40*
O=C(C[C@H]1CC[C@H](NC(=O)Nc2ccc3c(c2)OCO3)[C@H](CO)O1)NCc1ccc(F)cc1 | -4 | nt | nt | nt | nt | nt | nt | nt
CCN(CC)C(=O)[C@H]1C[C@H](CC(=O)NCC23CC4CC(CC(C4)C2)C3)C(=O)N2CCc3c([nH]c4cc(-c5ccco5)ccc34)[C@]12C | 36 | 84* | -3 | nt | nt | 15 | 56* | 71*
SMILES | PAX8 reporter | Mdm2-MdmX inh | Gli-Sufu block | Beta cell apopt | CSC inhib | Shn3 3UTR inh | Mdm2-MdmX conf | FLuc counter
Cc1cc(C(=O)N2CC=C(c3ccccc3)CC2)c2ccccc2n1 | 46 | 55* | 28 | 11 | 53 | 37 | 74* | 65*
Cc1ccc(/C=C/c2ccc3cccc(O)c3n2)s1 | -128 | -97 | -50 | 9 | 40 | -65 | nt | nt
N/C(=N\OC(=O)c1cnn(-c2ccccc2)c1C(F)(F)F)c1cc(C(F)(F)F)cc(C(F)(F)F)c1 | -14 | 52* | 2 | -2 | -18 | -1 | 19 | nt
CC=Cc1ccc2n(c1=O)C[C@H]1[C@H](CO)[C@@H](C(=O)NCCCN3CCOCC3)N(C)[C@@H]21 (mixture of isomers) | -11 | nt | nt | nt | nt | nt | nt | nt
Cc1cc(C(=O)N/N=C/c2ccc(OC(=O)c3ccccc3Br)cc2)n[nH]1 | 0 | 10 | -11 | -2 | -4 | 1 | nt | nt
COc1ccc(/C=N/NC(=S)Nc2cccc(C(=O)O)c2)cc1 | -2 | 13 | -38 | -7 | nt | 7 | nt | nt
COC(=O)c1ccc(NC(=O)Nc2ccc([N+](=O)[O-])cc2)cc1 | 3 | 59* | 3 | 13 | 12 | 4 | 43* | 85*
COc1ccc(-c2c([C@H]3[C@H]4C=CC[C@@H](C)[C@@H]4C(=O)N3Cc3ccccc3)ccc3ccccc23)cc1 | 28 | 69* | 0 | 107* | 46 | 11 | 16 | nt
CC1CCCC(NC(=S)Nc2ccc(SC(F)F)cc2)C1C (stereo unspecified) | nt | 90* | -5 | 24 | ? | 14 | 9 | nt
CCN(CC)CCNC(=O)c1cc(-c2cccnc2)nc2ccc(S(=O)(=O)N3CCC(C)CC3)cc12 | 20 | 100* | 3 | 6 | -13 | 11 | 76* | 53*
C[C@H]1CN([C@@H](C)CO)C(=O)c2ccccc2-c2ccccc2CO[C@H]1CN(C)C(=O)CCC(F)(F)F | 9 | nt | nt | nt | nt | nt | nt | nt
CCOC(=O)c1c(NC(=O)C2COc3ccccc3O2)sc(C(C)=O)c1C (stereo unspecified) | nt | 16 | 42 | 12 | 0 | 66 | nt | nt
c1cncc(C(c2nnnn2C2CCCC2)N2CCCC2)c1 (stereo unspecified) | nt | 21 | 5 | 0 | -11 | -7 | nt | nt
